{"source": "PubChem BioAssay (Tox21)", "note": "Values without a mark were called inactive. The source made the active and inactive calls. Calls come from the whole dose curve. % is set by controls: 0 for no effect and ±100 for the full control effect."}
{"target": "Acetylcholinesterase (Homo sapiens) (UniProt P22303)", "sequence (P22303 whole entry, looked up)": "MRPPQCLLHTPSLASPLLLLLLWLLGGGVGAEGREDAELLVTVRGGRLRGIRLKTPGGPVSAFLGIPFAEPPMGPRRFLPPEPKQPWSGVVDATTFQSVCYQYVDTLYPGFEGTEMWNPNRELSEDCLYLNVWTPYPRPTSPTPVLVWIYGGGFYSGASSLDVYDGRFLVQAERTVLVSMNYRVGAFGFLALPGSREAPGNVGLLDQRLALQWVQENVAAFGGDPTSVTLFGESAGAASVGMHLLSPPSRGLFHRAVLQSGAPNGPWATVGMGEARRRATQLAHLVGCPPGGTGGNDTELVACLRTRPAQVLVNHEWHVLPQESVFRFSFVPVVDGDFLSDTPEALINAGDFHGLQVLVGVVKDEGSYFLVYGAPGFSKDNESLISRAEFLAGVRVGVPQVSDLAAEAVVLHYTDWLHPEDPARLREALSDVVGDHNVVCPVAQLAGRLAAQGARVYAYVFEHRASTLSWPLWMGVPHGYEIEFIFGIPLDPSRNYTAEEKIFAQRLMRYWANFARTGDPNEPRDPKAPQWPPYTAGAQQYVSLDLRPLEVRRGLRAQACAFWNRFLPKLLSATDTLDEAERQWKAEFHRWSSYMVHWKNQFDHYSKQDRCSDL", "assay": "Acetylcholinesterase (AChE) small molecule antagonists: enzyme-based qHTS assay with human liver microsomes (AID 1347399); note: nearly all actives have a fitted effect of over 60% in size", "conditions": "Potency: qHTS inhibition; outcome: qHTS inhibition; series mostly up to 115 µM; activity change, negative = inhibition: at the top concentration", "outline": "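Recombinant human AChE (50 mU/mL in the enzyme mix) and human liver microsomes (0.25 mg/mL final) were preincubated with compound and NADPH (0.25 mg/mL final) for 30 min at 37 C. Acetylthiocholine/DTNB was then added; thiocholine was read colorimetrically after 10 min at room temperature.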"}
{"smiles": "O=Cc1ccc(Cl)c([N+](=O)[O-])c1", "activity change, negative = inhibition": "-0.153%"}
{"smiles": "CCc1oc2ccccc2c1C(=O)c1cc(I)c(O)c(I)c1", "activity change, negative = inhibition": "-1.93% [at 53 µM]"}
{"smiles": "CCOC(=O)c1ccc(N)cc1", "Potency": "inactive"}
{"smiles": "CC(C)OC(=O)CCC(=O)OC(C)C", "activity change, negative = inhibition": "-2.14%"}
{"smiles": "CCCc1cc(=O)[nH]c(=S)[nH]1", "Potency": "inactive"}
{"smiles": "Nc1ccc(O)c(C(=O)O)c1", "Potency": "inactive"}
{"smiles": "CC1=CC(C)(C)Nc2ccccc21", "Potency": "inactive"}
{"smiles": "CCSC(=O)N(CC(C)C)CC(C)C", "activity change, negative = inhibition": "-0.271%"}
{"smiles": "NC(N)=NS(=O)(=O)c1ccc(N)cc1", "activity change, negative = inhibition": "-2.94% [at 53 µM]"}
{"smiles": "O=C(O)CONC(=O)c1ccccc1", "activity change, negative = inhibition": "0.54%"}
{"smiles": "C=C[C@](C)(O)CC[C@@H]1[C@@]2(C)CCCC(C)(C)[C@@H]2CC[C@@]1(C)O", "activity change, negative = inhibition": "0.373%"}
{"smiles": "CC(=O)Nc1ccc(C)cc1", "activity change, negative = inhibition": "-0.462%"}
{"smiles": "Cc1ccc(S(=O)(=O)NC(=O)NC2CCCCC2)cc1", "activity change, negative = inhibition": "0% [at 53 µM]"}
{"smiles": "CC[C@H]1OC(=O)[C@H](C)[C@@H](O[C@H]2C[C@@](C)(OC)[C@@H](O)[C@H](C)O2)[C@H](C)[C@@H](O[C@@H]2O[C@H](C)C[C@H](N(C)C)[C@H]2O)[C@](C)(O)C[C@@H](C)CN(C)[C@H](C)[C@@H](O)[C@]1(C)O", "activity change, negative = inhibition": "0.086% [at 53 µM]"}
{"smiles": "CC[C@@H]([C@H](C)O)n1ncn(-c2ccc(N3CCN(c4ccc(OC[C@@H]5CO[C@@](Cn6cncn6)(c6ccc(F)cc6F)C5)cc4)CC3)cc2)c1=O", "activity change, negative = inhibition": "-1.1% [at 53 µM]"}
{"smiles": "OC1(c2ccc(Cl)c(C(F)(F)F)c2)CCN(CCCC(c2ccc(F)cc2)c2ccc(F)cc2)CC1", "activity change, negative = inhibition": "-3.24% [at 53 µM]"}
{"smiles": "CCC(C)(C)C", "activity change, negative = inhibition": "0.171%"}
{"smiles": "Nc1ccc(/C=C/c2ccc(N)cc2S(=O)(=O)O)c(S(=O)(=O)O)c1", "activity change, negative = inhibition": "-0.084% [at 0.435 µM]"}
{"smiles": "CCC(=O)Nc1cccc(N)c1", "activity change, negative = inhibition": "-0.611%"}
{"smiles": "CCN1CCN(c2cc(-c3ccc(F)cc3)c3c(n2)CCCCCC3)CC1", "activity change, negative = inhibition": "-1.12% [at 23.6 µM]"}
{"smiles": "CCN(CC)c1ccc(C(=O)c2ccccc2C(=O)O)c(O)c1", "Potency": "inactive"}
{"smiles": "O=C(O)Cc1ccc(-c2ccccc2)cc1", "activity change, negative = inhibition": "-2.05% [at 53 µM]"}
{"smiles": "O=C(O)C1=NN(c2ccc(S(=O)(=O)O)cc2)C(=O)C1", "Potency": "inactive"}
{"smiles": "C[C@]12C=CC(=O)C=C1CC[C@@H]1[C@@H]2C(=O)C[C@@]2(C)[C@H]1CC[C@]2(O)C(=O)CO", "Potency": "inactive"}
{"smiles": "C=CC(=O)NC(C)(C)CS(=O)(=O)O", "Potency": "inactive"}
{"smiles": "CC/C=C(\\C(=O)N[C@@H]1C(=O)N2C(C(=O)OCOC(=O)C(C)(C)C)=C(COC(N)=O)CS[C@H]12)c1csc(N)n1", "Potency": "inactive"}
{"smiles": "O=C1O[C@H]([C@@H](O)CO)C(O)=C1O", "Potency": "inactive"}
{"smiles": "O=C1C=CC(=O)O1", "activity change, negative = inhibition": "-0.341%"}
{"smiles": "Nc1ncnc2c1ncn2[C@@H]1O[C@H](CO)[C@@H](O)[C@H]1O", "activity change, negative = inhibition": "1.34% [at 53 µM]"}
{"smiles": "CCCCC=O", "activity change, negative = inhibition": "-0.548%"}
{"smiles": "O=P(O)(OCc1ccccc1)OCc1ccccc1", "activity change, negative = inhibition": "0.0835%"}
{"smiles": "CC1=NN(c2ccccc2)C(=O)C1", "Potency": "inactive"}
{"smiles": "O=c1[nH]cnc2[nH]ncc12", "Potency": "inactive"}
{"smiles": "COC(=O)[C@H]1[C@H]2C[C@@H]3c4[nH]c5cc(OC)ccc5c4CCN3C[C@H]2C[C@@H](OC(=O)c2cc(OC)c(OC)c(OC)c2)[C@@H]1OC", "Potency": "inactive"}
{"smiles": "CCOC(=O)C1=C(C)NC(C)=C(C(=O)OC)C1c1cccc([N+](=O)[O-])c1", "note": "(stereo not given)", "activity change, negative = inhibition": "3.17% [at 53 µM]"}
{"smiles": "OCC1(CO)COCOC1", "activity change, negative = inhibition": "0.458%"}
{"smiles": "COCCCOc1cc(C[C@@H](C[C@H](N)[C@@H](O)C[C@H](C(=O)NCC(C)(C)C(N)=O)C(C)C)C(C)C)ccc1OC", "activity change, negative = inhibition": "-0.336% [at 53 µM]"}
{"smiles": "C[Si](C)(CCCN)O[Si](C)(C)CCCN", "activity change, negative = inhibition": "1%"}
{"smiles": "Oc1cccc2[nH]ccc12", "activity change, negative = inhibition": "-4.77% [at 53 µM]"}
{"smiles": "Oc1ccc(OCc2ccccc2)cc1", "Potency": "inactive"}
